The nature of experiment [1]: NCI Yeast Anticancer Drug Screen. Data for the rad50 strain (AID 155).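 Further: 0% = growth of vehicle-only cultures of the same strain.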 As to conditions: S. cerevisiae rad50 strain growth inhibition; at 50.0 µM; stronger effect = higher value. A digest of the protocol:
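Readout: growth inhibition relative to vehicle-treated cultures. Compound exposure was carried out in a genetically defined yeast strain deficient in DNA damage repair.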

Experiment [2] can be described thus: NCI Yeast Anticancer Drug Screen. Data for the mec2-1 strain (AID 157). Conditions: S. cerevisiae mec2-1 strain, at 50.0 µM, stronger effect = higher value. The procedure, abridged: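 Growth inhibition is read against vehicle-treated controls after compound exposure of the mec2-1 yeast strain, which is defective in DNA damage repair or cell cycle control.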
A short description of experiment [3]: NCI Yeast Anticancer Drug Screen. Data for the sgs1 mgt1 strain (AID 161).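 Further: 0% = growth of cultures given vehicle only.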 Conditions: S. cerevisiae sgs1 mgt1 strain, at 50.0 µM, stronger effect = higher value. A digest of the protocol:
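Compounds are added to genetically altered yeast, and growth is compared with cultures given vehicle alone to give percent inhibition.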

Experiment [4] in a line: NCI Yeast Anticancer Drug Screen. Data for the cln2 rad14 strain (AID 165).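 Further: 0% = growth equal to vehicle treated cultures.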 As to conditions: S. cerevisiae cln2 rad14 strain, at 50.0 µM, stronger effect = higher value. The procedure, abridged: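 Growth inhibition, relative to vehicle-treated controls, is the read-out. The test organism is a yeast strain with defined genetic alterations, cln2 rad14.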
Experiment [5] is described as follows: NCI Yeast Anticancer Drug Screen. Data for the bub3 strain (AID 167). Conditions: S. cerevisiae bub3 mutant strain, at 50.0 µM, stronger effect = higher value. A digest of the protocol:
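Readout: yeast growth inhibition, expressed relative to vehicle-only wells. The test organism is a mutant strain from a panel with lesions in DNA repair or checkpoint genes.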

Experiment [6] can be described thus: NCI Yeast Anticancer Drug Screen. Data for the mlh1 rad18 strain (AID 175). Conditions: S. cerevisiae mlh1 rad18 strain growth inhibition; at 50.0 µM; stronger effect = higher value. A digest of the protocol: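 Cells of a genetically altered yeast strain, deficient in DNA damage repair, were treated with compound. Their growth was then compared with that of vehicle-treated cultures to give inhibition.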

The panel holds about 79,000 compounds, 15% with a hit somewhere; the sample as a whole holds those more often. Unmarked numbers belong to inactive results. The source made the active and inactive calls. No stated cut-off is given here; in the data, active means growth inhibition above about 70%; inactive means the rest.

As to `Cc1ncc(C)[n+]2c(C)csc12`, the growth inhibition in experiment [1] is 5%; in experiment [2], -7.95%; in experiment [3], -5.05%; in experiment [4], -0.4%; in experiment [5], -0.9%; in experiment [6], -23.4%.
Consider `Cn1c(O)c(C=N)c(=O)[nH]c1=O`, for which the growth inhibition was -4% in experiment [1]; 3.35% in experiment [2]; -1.65% in experiment [3]; -15.7% in experiment [4]; -8% in experiment [5]; -8.3% in experiment [6].
On to `CCC1(CCC(C)C)C(=O)NC(=O)N(c2ccccc2)C1=O` (stereo not given), for which the growth inhibition in experiment [1] was 1.2%; in experiment [2] it was -1.5%; in experiment [3], -4.5%; in experiment [4], 7.2%; in experiment [5], 8.3%; in experiment [6], -9.25%.
As for `CCOP(=O)(/C=C/c1cc(OC)ccc1OC)OCC`, the growth inhibition was -0.05% in experiment [1]; -12.8% in experiment [2]; -32.4% in experiment [3]; -24.5% in experiment [4]; -29.8% in experiment [5]; -26.1% in experiment [6].
On to `O=C(c1ccccc1)C1CN(C2CCCC2)C1c1ccccc1` (stereo not given), for which the growth inhibition is -10.2% in experiment [1]; 7.6% in experiment [2]; -1.55% in experiment [3]; -27.3% in experiment [4]; 10.4% in experiment [5]; 16.1% in experiment [6].
For `COc1ccc(C(O)(C(=O)OCCSC)c2ccc(OC)cc2)cc1`, the growth inhibition was -5.1% in experiment [1]; 2.85% in experiment [2]; -2.6% in experiment [3]; -21.5% in experiment [4]; 9% in experiment [5]; 0.1% in experiment [6].
With `COc1ccc2c(c1)C1(C=N2)CCN(C(C)=O)CC1`, the growth inhibition was 3.25% in experiment [1]; -17.1% in experiment [2]; -16.4% in experiment [3]; 17.1% in experiment [4]; -9.75% in experiment [5]; -24.8% in experiment [6].
`[C-]#[O+].[C-]#[O+].[C-]#[O+].[C-]#[O+].[Cr].c1ccc(P(CCP(CCP(c2ccccc2)c2ccccc2)c2ccccc2)CCP(c2ccccc2)c2ccccc2)cc1` (stereo not given): the growth inhibition in experiment [1] is 20.7%; in experiment [2] it was 23.2%; in experiment [3], 29.2%; in experiment [4], 16.8%; in experiment [5] it was 21.4%; in experiment [6], 31.6%.
For the compound `CCCC[S][Hg][I]`, the growth inhibition in experiment [1] is 92.5% (active); in experiment [2], 98.7% (active); in experiment [3] it was 97.9% (active); in experiment [4] it was 38.9%; in experiment [5] it was 99.1% (active); in experiment [6], 98.8% (active).
Regarding `C[N+]12C(=O)CC3OCC=C4C[N+]5(C)CCC6(c7ccccc71)C2C3C4CC65O` (stereo not given), the growth inhibition in experiment [1] was -13.8%; in experiment [2], -34.5%; in experiment [3], -22%; in experiment [4] it was 11.2%; in experiment [5], -17.6%; in experiment [6], -14.8%.
For `CN(C)C1CCNCC1`, the growth inhibition was 19.7% in experiment [1]; 5.2% in experiment [2]; 17% in experiment [3]; 4.75% in experiment [4]; 4.6% in experiment [5]; -1.5% in experiment [6].
Consider `C/C=C/CC1(CC)C(=O)NC(=S)NC1=O`, for which the growth inhibition in experiment [1] is 3.8%; in experiment [2], 7%; in experiment [3], 7.15%; in experiment [4] it was 9%; in experiment [5], 2.35%; in experiment [6], 13.6%.
With `COc1ccc(OP2OCC(C)O2)cc1` (stereo not given), the growth inhibition in experiment [1] was -1.1%; in experiment [2], -46.8%; in experiment [3], -10.4%; in experiment [4], -30%; in experiment [5], -2.6%; in experiment [6], 2.5%.
With `COc1ccc2c(c1)CC1N(C)CCC13CCCCC23` (stereo not given), the growth inhibition in experiment [1] is 41.8%; in experiment [2] it was 19.5%; in experiment [3], -1.2%; in experiment [4], 2.1%; in experiment [5], -11.4%; in experiment [6], -70.4%.
Take `C[C@]12CC[C@H](O[C@@H]3O[C@H](CO[C@@H]4O[C@H](CO)[C@@H](O)[C@H](O)[C@H]4O)[C@@H](O)[C@H](O)[C@H]3O)C[C@@H]1CC[C@@H]1[C@@H]2CC[C@]2(C)[C@@H](C3=CC(=O)OC3)CC[C@]12O`: the growth inhibition is -7.75% in experiment [1]; -13.6% in experiment [2]; -1.85% in experiment [3]; -0.85% in experiment [4]; -1.95% in experiment [5]; 8.85% in experiment [6].
As to `NC(=O)c1cc([N+](=O)[O-])c(N(CCCl)CCCl)c([N+](=O)[O-])c1`, the growth inhibition in experiment [1] was 13.8%; in experiment [2], 17.1%; in experiment [3], 5.05%; in experiment [4], 17.9%; in experiment [5], -1.55%; in experiment [6] it was 17.8%.
For `CNCCc1cccs1`, the growth inhibition in experiment [1] is -27.6%; in experiment [2], -6.4%; in experiment [3] it was 1.25%; in experiment [4], -29.1%; in experiment [5] it was 6.15%; in experiment [6], 4.7%.
`S=P(NCc1cccc(CNP(=S)(N2CC2)N2CC2)c1)(N1CC1)N1CC1`: the growth inhibition is 24.4% in experiment [1]; -0.2% in experiment [2]; 16.2% in experiment [3]; 7.8% in experiment [4]; -1.6% in experiment [5]; 9.4% in experiment [6].
`CN(C)C(=O)Sc1cc(Cl)c(S(=O)(=O)F)cc1Cl`: the growth inhibition is 9.45% in experiment [1]; 6.8% in experiment [2]; 10.7% in experiment [3]; 8.9% in experiment [4]; 3.35% in experiment [5]; 14.9% in experiment [6].
Take `CC(=O)Nc1ccc([As](=O)(O)O)cc1[N+](=O)[O-]`: the growth inhibition in experiment [1] was 0.85%; in experiment [2], -12.3%; in experiment [3], 0.1%; in experiment [4], -3.35%; in experiment [5], 23.2%; in experiment [6] it was 15.5%.

Source of the values: PubChem BioAssay (NCI).
